# Screens deposited in PubChem by National Center for Advancing Translational Sciences (NCATS).
# AmpC inh no detg: blocks E. coli AmpC beta-lactamase in detergent-free assay | 330,000 compounds, 0.52% hits | AmpC nitrocefin hydrolysis, absorbance 480 nm, 0.0001% Triton | Potency, µM (top dose mostly 57.1 µM), inactives show at the top dose activity change, negative = inhibition, actives largely listed as inhibitors | AID 485341;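 also: plate controls were no compound for no effect and no enzyme for full effect; nearly all actives have a fitted effect of over 20% in size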
# Target sequence (P00811 whole entry, looked up): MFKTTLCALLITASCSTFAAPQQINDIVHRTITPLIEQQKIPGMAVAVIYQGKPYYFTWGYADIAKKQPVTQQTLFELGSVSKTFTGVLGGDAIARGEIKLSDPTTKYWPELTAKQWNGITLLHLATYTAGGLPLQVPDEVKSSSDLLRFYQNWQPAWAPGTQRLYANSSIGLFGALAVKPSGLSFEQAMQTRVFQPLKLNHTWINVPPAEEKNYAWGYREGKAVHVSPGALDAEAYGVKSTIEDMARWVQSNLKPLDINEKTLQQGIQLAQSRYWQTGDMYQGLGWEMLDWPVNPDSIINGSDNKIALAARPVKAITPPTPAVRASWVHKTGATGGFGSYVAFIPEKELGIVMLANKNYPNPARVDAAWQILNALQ
#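 AmpC (5.3 nM in the dispensed reagent) in 20 mM phosphate pH 7.0 with 0.01% (detergent screen) or 0.0001% Triton X-100 was preincubated with compounds for 15 min at room temperature. Nitrocefin was then added from an 800 uM solution, and hydrolysis was followed at 480 nm.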
# Pf growth 48h: inhibits P. falciparum growth in the first generation, 48 h | P. falciparum luciferase growth in erythrocytes, 48 h | Potency, µM (doses to about 28.7 µM), for inactives: top-dose activity change, negative = inhibition, hits mostly inhibitors | 310,000 compounds, 5.9% hits; also: % is scaled to controls: 0 for no effect and ±100 for the full control effect
#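 Here the parasites carry a stable luciferase gene and grow inside erythrocytes in Albumax-based RPMI medium with compound for one erythrocytic cycle. Activity is scored as loss of luminescent signal.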
# Pf growth 96h: P. falciparum growth inhibition at 96 hours; Potency, µM (doses to about 28.7 µM), for the others: at the top dose activity change, negative = inhibition, actives largely listed as inhibitors; 320,000 compounds, 6.9% hits; P. falciparum luciferase reporter growth, 96 h; also: % is scaled to controls: 0 for no effect and ±100 for the full control effect
#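 Plates of compound plus infected erythrocytes (2% hematocrit, 0.05% parasitemia final) incubate 96 hours, 37 C, 5% CO2. Detection reagent added; reduced luminescence from the parasites' luciferase reporter flags inhibition.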
# AmpC detergent: blocks E. coli AmpC beta-lactamase in detergent assay | P00811 | AmpC hydrolysis of nitrocefin, absorbance 480 nm, 0.01% Triton | Potency, µM (top dose mostly 114 µM), for the others: at the highest dose activity change, negative = inhibition, usual class: inhibitors | 370,000 compounds, 0.041% hits | AID 485294;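 also: 0% = no-compound wells and -100% = no-enzyme wells; nearly all actives have a fitted effect of over 25% in size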
#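 AmpC (5.3 nM in the dispensed reagent) in 20 mM phosphate pH 7.0 with 0.01% (detergent screen) or 0.0001% Triton X-100 was preincubated with compounds for 15 min at room temperature. Nitrocefin was then added from an 800 uM solution, and hydrolysis was followed at 480 nm.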
# Sm TGR block: blocks Schistosoma mansoni thioredoxin glutathione reductase. Q962Y6. purified TGR, DTNB reduction, TNB absorbance 405 nm. Potency, µM (highest dose often 114 µM), without a hit: at the highest dose activity change, negative = inhibition, actives largely listed as inhibitors. 360,000 compounds, 3% hits. AID 485364; also: % is scaled to controls: 0 for no effect and ±100 for the full control effect; nearly all actives have a fitted effect of over 60% in size
#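 First, TGR (20 nM dispensed) and NADPH were mixed with compound. Second, a 15 min room-temperature incubation followed. Third, further NADPH and then DTNB were added to start the reaction. Finally, TNB absorbance was monitored kinetically.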
# SARS PLpro yeast: inhibitors of SARS-CoV papain-like protease in yeast. AID 485353. Potency, µM (highest dose often 32.9 µM), without a hit: top-dose activity, positive = growth rescue, usual class: activators. S. cerevisiae expressing SARS-CoV PLpro, growth rescue. 330,000 compounds, 0.19% hits; calls by dose curve; also: 0% is about no effect; nearly all actives have a fitted effect of over 55% in size
# Numbers without * were called inactive; ? = inconclusive; . = no result given; [ ] = remark or other dose. Hits are enriched below; roughly 12% of the tested compounds scored in any of these assays. Unless noted, calls follow the shape of the dose curve; as a rule, active = well fitted curve in the direction sought with a large enough effect; inconclusive = small, poorly fitted or top-dose-only effect, or another doubt; inactive = no such curve, though single readings can be large; an effect the other way counts as inactive or inconclusive. Potency is read from the fitted curve at half-maximal effect.
SMILES,AmpC inh no detg,Pf growth 48h,Pf growth 96h,AmpC detergent,Sm TGR block,SARS PLpro yeast
CN(Cc1ccccc1)c1ncnc2ccc(Br)cc12,19%,?,59%,2%,-2%,0%
NC(=O)c1ccccc1NC(=O)CC12CC3CC(CC(C3)C1)C2,-12%,-11%,9.3µM*,-13%,8%,-6%
COc1ccc(C)cc1NC(=O)c1nnn(Cc2cc(C)ccc2C)c1N,-14%,.,5.2µM*,8%,-3%,3%
O=C(NCC1CCCO1)/C(=C/c1ccccc1F)NC(=O)c1ccccc1 (centres undefined),1%,12%,?,-6%,-4%,0%
Cc1ccc(NS(=O)(=O)c2ccc(-n3cccn3)cc2)nc1,-16%,-10%,?,-4%,-18%,-1%
COc1cccc(-c2csc(NC(=O)Nc3ccccc3)n2)c1,-38%,9%[0.00184 µM],?,3%,9%,-4%
COc1ccc(-c2ncncc2-c2ccc(Cl)cc2)c(O)c1,-11%,8.3µM*,7.4µM*,-7%,3%,-3%
Cc1occc1C(=O)NCc1cccc(CNC(=O)c2ccoc2C)c1,-29%,5%,2%,-17%,40µM*,-8%
CCC(C)NC(=O)c1ccc2c(c1)nc1n2CCCCC1 (centres undefined),.,.,.,-1%,-1%,.
O=C(CNc1ccccc1F)Nc1cccc(S(=O)(=O)N2CCCCC2)c1,-54%,?,?,-18%,-16%,2%
O=C(/C=C/c1ccco1)NCC(=O)N/N=C/c1ccc(Cl)cc1,-24%,9%,6%,4%,14µM*,0%
C/C(=N\NC(=O)Cc1csc(N2CCOCC2)n1)c1ccc(Cl)c(Cl)c1,148%,-15%,-22%,-5%,-2%,0%
CCn1cc([N+](=O)[O-])c(C(=O)N2N=C(c3cccc4ccccc34)CC2c2ccccc2O)n1 (centres undefined),-19%,9.3µM*,13µM*,-1%,1%,8%
O=C(OCC(=O)N1CCN(c2ccccc2)CC1)c1cc(Cl)ccc1[N+](=O)[O-],22%,-26%,12µM*,4%,2%,-5%
O=C(Nc1ccccc1)c1ccccc1Oc1ccc(C(F)(F)F)cc1[N+](=O)[O-],-44%,-14%,17%,-4%,1%,-43%
O=S(=O)(NCCC1=CCCCC1)c1ccc(F)cc1,-26%,35%,10%,-16%,-18%,-7%
CCN(CC)c1ccc(N=Cc2ccc([N+](=O)[O-])o2)cc1,-40%,1.7µM*,2.9µM*,-12%,35µM*,-59%
CSCCOC(=O)c1[nH]c2c(c1C)C(=O)CC(c1ccco1)C2 (centres undefined),-47%,?,3.7µM*,?,?,-1%
COc1ccc(CCNC(=O)CCCn2c(=O)c3ccccc3n(CC(=O)Nc3cccc(C)c3)c2=O)cc1OC,.,.,.,-2%,-1%,.
Cc1ccc(-c2nnc(SCC(=O)N3CCc4ccccc43)o2)cc1,.,.,.,16%,-10%,.
COc1cnc(N(C)C)nc1Sc1ccc(Cl)cc1,3%,-17%,61%,2%,12%,3%
CSc1nnc(Cc2sc(-c3ccccc3)nc2-c2ccccc2)o1,45%,.,0%,5%,0%,-5%
CN(C)CCN=Cc1c(O)n(-c2cccc3ccccc23)c(=O)[nH]c1=O,-41%,-3%,10µM*,-8%,-2%,5%
O=C(NCC1CCCO1)c1cc2c([nH]c3ccccc32)c(-c2cccc(Cl)c2)n1 (centres undefined),-12%,?,5.9µM*,-8%,-23%,-17%
CCCc1nn2c(=O)cc(COc3ccc(NC(=O)c4ccco4)cc3)nc2s1,-24%,21%,?,3%,4%,-1%
